Results from PubChem BioAssay AID1851 (National Center for Advancing Translational Sciences (NCATS), 2009).
“And” between values parts separate entries of the source, which are not always exact repeats. Equal values may be shown once. Hit rate of the full screen: of about 16,000 compounds, about 5,800 (36%) were called active. About 23% were inconclusive and are not listed. The call rests on the fitted dose curve; in most records, active means well fitted curve in the direction sought with a large enough effect; inconclusive means small, poorly fitted or top-dose-only effect, or effect the other way; inactive means no such curve, though single readings can be large or run the other way. This is one part of the list.

target: Cytochrome P450 2C19 (Homo sapiens) (UniProt P33261); assay: Cytochrome panel assay with activity outcomes; conditions: recombinant CYP, pro-luciferin dealkylation, luminescence, p450-cyp2c19; series mostly up to 57.1 µM
Sequence (P33261 whole entry, looked up): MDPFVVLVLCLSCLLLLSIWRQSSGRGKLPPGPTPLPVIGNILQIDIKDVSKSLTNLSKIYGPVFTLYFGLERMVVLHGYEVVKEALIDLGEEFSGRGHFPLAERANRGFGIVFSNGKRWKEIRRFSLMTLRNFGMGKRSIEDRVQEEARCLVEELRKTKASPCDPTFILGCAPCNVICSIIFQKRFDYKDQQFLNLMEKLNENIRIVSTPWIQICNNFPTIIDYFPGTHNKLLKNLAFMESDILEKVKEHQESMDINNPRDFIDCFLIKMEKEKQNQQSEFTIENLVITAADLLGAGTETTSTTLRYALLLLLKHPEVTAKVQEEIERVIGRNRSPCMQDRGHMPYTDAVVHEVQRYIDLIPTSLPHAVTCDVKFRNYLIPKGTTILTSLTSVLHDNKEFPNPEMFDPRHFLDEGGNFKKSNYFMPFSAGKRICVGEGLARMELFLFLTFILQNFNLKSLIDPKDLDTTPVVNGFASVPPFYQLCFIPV
On the % scale 0 is the no-effect control and ±100 the full control effect.

AC50, active:
CCn1c(SCC(=O)NC2CCCCC2)nnc1-c1cc2cccc(OC)c2o1 10 µM, Cc1ccc(-n2ccnc2SCC(=O)N(CC(C)C)C2CCS(=O)(=O)C2)c(C)c1 (stereo not drawn) 10 µM, COc1ccc(C(C(=O)NC2CCCCC2)N(C(=O)c2sc(C)nc2C)c2ccc(OC)cc2)cc1 (stereo not drawn) 14.1 µM, CCOC(=O)C1=C(C)NC(C)=C(C(=O)OCC)C1c1sccc1C 1.78 µM, C[C@@H](C(=O)Nc1ccc2ccccc2c1)[C@H]1C[C@]1(C)[C@H](NS(=O)(=O)c1ccc2ccccc2c1)c1ccccc1 0.251 µM, CN(C)C(=O)c1ccc(-c2nc(Nc3ccc(F)cc3)c3ccccc3n2)cc1 31.6 µM, COc1ccc(C(=O)NCS(=O)(=O)c2ccc(C)cc2)cc1 6.31 µM, COc1cccc([C@@H]2Oc3ccc(Br)cc3C(=O)[C@H]2O)c1 3.16 µM, O=C(Nc1ccc2ccccc2c1)[C@H]1C[C@@H]1[C@H](NP(=O)(c1ccccc1)c1ccccc1)c1ccccc1 3.16 µM, COc1ccc(C(C(=O)NCc2ccccc2)N(Cc2cccs2)C(=O)c2cnccn2)cc1 (stereo not drawn) 7.08 µM, COc1ccc(/C=N/Nc2snc(SC)c2C#N)cc1OC 5.01 µM, Cn1cc(-c2nc3cnc(N4CCNCC4)nc3n(C3CC3)c2=O)c2ccccc21 20 µM, CCCCn1nc2cc(C(=O)NCc3ccc(C(F)(F)F)cc3C(F)(F)F)ccc2c1OCC 12.6 µM, Cc1ccc(S(=O)(=O)N(CCCN2CCCC2=O)Cc2cc3c(C)ccc(C)c3[nH]c2=O)cc1 11.2 µM, CCC1(C)Cc2c(sc3nnn(CC(=O)Nc4ccc(C)cc4)c(=O)c23)CO1 (stereo not drawn) 10 µM, COC(=O)[C@@]1(Cc2ccc(OC)cc2)[C@H]2c3cc(C(=O)N4CCCC4)n(CCCNc4ncc(C(F)(F)F)cc4Cl)c3C[C@H]2CN1C(=O)c1ccccc1 3.16 µM, COc1ccc(Nc2ncc(C(=O)N3CCN(c4ccc(F)cc4)CC3)c3ccccc23)cc1 2.24 µM, Cc1ccc([C@@H](O)c2cnc(C)n2Cc2ccccc2)cc1 1.26 µM, CCOC(=O)C1CCCN(C(=O)/C=C/c2cccc([N+](=O)[O-])c2)C1 (stereo not drawn) 14.1 µM, O=c1c(-c2ccc(O)cc2)coc2cc(O)ccc12 10 µM, CCOC(=O)c1nn(-c2ccccc2)c(-c2ccccc2)c1C(=O)c1ccccc1 10 µM, COc1ccc2nc(NCN3C(=O)c4ccccc4C3=O)sc2c1 2.51 µM, O=C(OCc1cccc(F)c1)c1ccc2c(c1)-c1ccccc1C2=O 11.2 µM, CCSc1nc2ccccc2n1C(=O)/C=C\c1ccc(OC)c(OC)c1 7.94 µM, COc1ccc(-c2noc(C3CCCN(C(=O)c4ccccc4OC)C3)n2)cc1OC (stereo not drawn) 11.2 µM, CC(C)(C)c1ccc(C(=O)c2c[nH]c(C(=O)NCCCn3ccnc3)c2)cc1 0.1 µM, CC1(C)SC(=S)N(Cc2ccc3c(c2)OCO3)C1N(O)C(=O)NC1CCCCC1 (stereo not drawn) 3.55 µM, CCCc1cc(=O)oc2cc(OCc3nn[nH]n3)ccc12 25.1 µM, Cc1cc(=O)oc(C)c1C(=O)N1CCCCC1 4.47 µM, C[C@H](NCCC(c1ccccc1)c1ccccc1)c1ccccc1 5.01 µM, O=C(Nc1ccnc(-c2cccnc2)n1)c1cccc(Cl)c1Cl 2.82 µM

AC50, inactive:
COC(=O)c1c(C)nc2ccccc2c1C(=O)O, CCc1ccc(NC(=O)CSc2nc3cc(C(=O)OC)ccc3c(=O)n2Cc2ccco2)cc1, O=C(c1ccc(F)cc1)C1CCN(CCCCc2ccccc2)CC1, O=C(c1ccco1)N1CCC2(CCCN(Cc3ccccc3)C2)CC1, c1cncc(-c2cncnc2NCc2cccs2)c1, Cc1ccccc1/C=C\C1=NCCN1, CN(C)CCNC(=O)c1cc(Br)ccc1Cl, COc1ccc(C(=O)N2CCC[C@@]3(CCN(Cc4cc(C(F)(F)F)cc(C(F)(F)F)c4)C3)C2)cc1, CCN(CC)CCOC(=O)C1(C2CCCCC2)CCCCC1, CCCCCN(CCCCC)C(=O)[C@H](CCC(=O)O)NC(=O)c1ccc(Cl)c(Cl)c1, CC(=O)N[C@@H](C(=O)O)C(C)(C)SN=O, CC(C)c1ccc(-c2nnn(CCC(=O)O)n2)cc1, COc1cc(OC)c(C2C(C(=O)O)c3ccccc3C(=O)N2C)cc1OC (stereo not drawn), CCN(CC)N=Nc1[nH]nc2nc(C)cc(C)c12, COc1ccc(-c2csc(-n3ncc(-c4cccs4)c3N)n2)cc1, CCOC(=O)/C(C#N)=C\N(C)C, CCN1CCN(c2nn3c(=O)c4ccccc4nc3c3ccccc23)CC1, O=C(Nc1ncc(Cc2ccccc2)s1)C1COc2ccccc2O1 (stereo not drawn), CCCCCCCCOC1OC(CO)C(O)C(O)C1NC(C)=O (stereo not drawn), Cn1c(=O)c2c(ncn2CCO)n(C)c1=O, C=C(CC)C(=O)c1ccc(OCC(=O)O)c(Cl)c1Cl, C[C@H]1NC(=O)NC1=O, COC(=O)[C@@]1(Cc2ccc(OC)cc2)[C@@H]2C(=CC(=O)[C@H]2CC(=O)C(=O)N(C)C)CN1C(=O)c1ccccc1, c1ccc([C@@H]2CN3CCSC3=N2)cc1, Cc1cc(C(C)(C)C)cc(C)c1CC1=NCCN1

activity, negative = inhibition, inactive:
O=c1n(-c2ccccc2)c(=O)n2n1CC[C@H]1/C(=N\OC[C@@H](O)COCc3ccco3)[C@H]3O[C@@H]3[C@@H](O)[C@@H]12 18.2% [at 11.4 µM] and 1.03% [at 11.4 µM], C(=N/Nc1nnc2c(n1)[nH]c1ccccc12)/c1cccnc1 -3.42% [at 11.4 µM], C/C(CCN1CCc2nc(-c3ccccc3)c(-c3ccccc3)cc2C1)=N\O[C@@H](C)c1cn([C@H](CO)Cc2ccccc2)nn1 -17.8% [at 11.4 µM] and -16.4% [at 11.4 µM], C[C@H]1O[C@@H](CC(=O)O)Cc2c1c(O)c1c(O)cc(-c3cc(=O)c4c(=O)c5c(c(=O)c=4c3=O)C[C@H](CC(=O)O)O[C@@H]5C)c(O)c1c2O -5.68% [at 11.4 µM], NS(=O)(=O)c1cc2c(cc1Cl)N[C@@H](CC1CCCC1)NS2(=O)=O -18.8% [at 25.6 µM], CC(C)Cn1cnc2c(Sc3c([N+](=O)[O-])ncn3C)nc(N)nc21 17.8% [at 11.4 µM], CSc1ncnc2c1ncn2[C@@H]1O[C@@H](CO)[C@H](O)O[C@@H]1O 41% [at 11.4 µM]
